Experimental findings from PubChem BioAssay are described below.

The first assay deals with Neurogenic locus notch homolog protein 3 (Homo sapiens) (UniProt Q9UM47). The experiment in a line: NOTCH3 binders on small-molecule microarray, primary screen, biochemical, 635/667 nm fluorescence (AID 1096). The conditions noted are these: NOTCH3 binding, 635 nm fluorescence, higher = more signal.
Neurogenic locus notch homolog protein 3 (Homo sapiens), sequence (Q9UM47 whole entry, looked up): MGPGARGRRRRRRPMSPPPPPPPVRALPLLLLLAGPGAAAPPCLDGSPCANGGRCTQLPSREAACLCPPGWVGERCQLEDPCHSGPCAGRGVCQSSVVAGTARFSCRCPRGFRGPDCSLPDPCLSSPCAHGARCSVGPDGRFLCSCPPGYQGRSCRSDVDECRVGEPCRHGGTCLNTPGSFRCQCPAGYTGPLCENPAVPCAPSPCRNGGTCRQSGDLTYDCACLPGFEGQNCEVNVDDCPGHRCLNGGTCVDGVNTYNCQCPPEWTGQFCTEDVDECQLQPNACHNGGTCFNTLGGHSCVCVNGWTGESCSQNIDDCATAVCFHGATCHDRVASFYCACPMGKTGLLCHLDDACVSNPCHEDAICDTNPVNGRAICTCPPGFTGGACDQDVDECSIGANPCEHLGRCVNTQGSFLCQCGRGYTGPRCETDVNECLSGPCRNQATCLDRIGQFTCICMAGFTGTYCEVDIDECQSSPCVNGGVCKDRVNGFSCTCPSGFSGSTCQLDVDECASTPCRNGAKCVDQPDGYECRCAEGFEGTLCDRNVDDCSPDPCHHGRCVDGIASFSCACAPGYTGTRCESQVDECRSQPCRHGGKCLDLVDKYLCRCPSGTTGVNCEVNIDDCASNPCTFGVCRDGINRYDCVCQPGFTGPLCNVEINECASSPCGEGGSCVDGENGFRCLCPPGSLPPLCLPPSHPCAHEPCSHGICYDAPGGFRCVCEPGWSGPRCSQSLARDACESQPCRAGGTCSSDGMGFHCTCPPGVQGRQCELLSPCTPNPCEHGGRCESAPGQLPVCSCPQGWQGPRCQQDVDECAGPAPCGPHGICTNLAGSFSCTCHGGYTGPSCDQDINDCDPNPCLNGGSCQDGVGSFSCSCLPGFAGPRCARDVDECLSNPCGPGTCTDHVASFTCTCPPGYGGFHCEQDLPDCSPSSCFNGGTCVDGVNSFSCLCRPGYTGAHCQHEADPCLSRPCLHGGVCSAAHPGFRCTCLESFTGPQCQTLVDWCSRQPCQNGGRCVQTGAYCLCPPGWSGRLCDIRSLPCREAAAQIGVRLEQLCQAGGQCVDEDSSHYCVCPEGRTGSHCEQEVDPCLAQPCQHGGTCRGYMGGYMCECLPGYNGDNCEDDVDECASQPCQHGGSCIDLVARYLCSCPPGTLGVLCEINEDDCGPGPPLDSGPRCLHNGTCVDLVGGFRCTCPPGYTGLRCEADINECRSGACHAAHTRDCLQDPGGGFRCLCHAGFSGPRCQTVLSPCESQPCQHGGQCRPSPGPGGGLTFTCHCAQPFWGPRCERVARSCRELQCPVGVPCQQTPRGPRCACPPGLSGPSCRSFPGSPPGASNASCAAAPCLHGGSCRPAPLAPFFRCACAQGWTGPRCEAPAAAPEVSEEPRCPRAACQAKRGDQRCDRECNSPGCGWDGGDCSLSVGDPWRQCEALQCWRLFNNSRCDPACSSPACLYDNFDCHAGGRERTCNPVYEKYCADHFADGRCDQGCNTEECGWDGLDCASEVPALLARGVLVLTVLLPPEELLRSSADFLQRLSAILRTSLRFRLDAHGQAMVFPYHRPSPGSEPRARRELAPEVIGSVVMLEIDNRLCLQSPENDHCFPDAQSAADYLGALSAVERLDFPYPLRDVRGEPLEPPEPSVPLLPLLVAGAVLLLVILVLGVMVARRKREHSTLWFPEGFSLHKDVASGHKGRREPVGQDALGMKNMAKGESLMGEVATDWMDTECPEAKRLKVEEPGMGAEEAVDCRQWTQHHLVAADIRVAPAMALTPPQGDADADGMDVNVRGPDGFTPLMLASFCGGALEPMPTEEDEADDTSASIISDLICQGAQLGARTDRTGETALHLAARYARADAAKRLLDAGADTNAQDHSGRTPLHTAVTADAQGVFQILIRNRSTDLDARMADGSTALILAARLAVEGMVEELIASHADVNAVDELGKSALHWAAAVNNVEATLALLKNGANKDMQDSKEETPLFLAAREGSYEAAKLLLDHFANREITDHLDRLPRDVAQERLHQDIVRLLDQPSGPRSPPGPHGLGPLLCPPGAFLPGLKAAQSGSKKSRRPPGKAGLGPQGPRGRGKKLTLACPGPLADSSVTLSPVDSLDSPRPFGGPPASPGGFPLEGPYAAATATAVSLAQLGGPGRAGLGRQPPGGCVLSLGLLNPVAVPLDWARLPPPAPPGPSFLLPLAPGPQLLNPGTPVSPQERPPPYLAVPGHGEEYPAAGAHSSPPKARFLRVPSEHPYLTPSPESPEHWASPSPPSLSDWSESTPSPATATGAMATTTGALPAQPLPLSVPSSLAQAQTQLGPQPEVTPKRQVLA
As for `O[C@@H](Cc1ccccc1)[C@@H](/C=C/C1CC1)N(CC#Cc1ccccc1)Cc1cccc(Cl)c1`, the composite z-score was -1.08.
`CCOC(=O)C[C@H]1[C@H](OC(=O)c2ccccc2-c2ccccc2)[C@@H](NC(=O)c2ccc(-c3ccccc3)cc2)c2cc(OCCCO)ccc2N1C(=O)c1ccc2ccccc2n1` registered a composite z-score of 0.592.
On the same count and under the same terms, the same measure for `CN(C)c1ccc(C(O)C2C=CC3C(=O)N(c4ccccc4)C(=O)C3N2Nc2ccc([N+](=O)[O-])cc2)cc1` (centres undefined): 1.13.
Compound `COC(=O)[C@@]1(Cc2ccc(OC)cc2)[C@H]2c3cc(C(=O)N4CCCC4)n(Cc4c(-c5ccccc5)noc4C)c3C[C@H]2CN1C(=O)c1ccccc1` showed a composite z-score of 1.04.
Turning to `COc1ccc(-c2nc(-c3ccccc3)c3c(c2C)CO[Si]3(C(C)C)C(C)C)cn1`, the composite z-score is 0.0188.
The same measure, in the same setting: the same measure for `O=C1O[C@@H](c2ccccc2)[C@@H](c2ccccc2)N2[C@@H](c3ccc(O)cc3)[C@]3(C(=O)Nc4ccc(C#CC5=CCCCC5)cc43)[C@@H](C(=O)NC[C@H](O)c3ccccc3)[C@H]12`: 1.07; for `CO[C@H]1O[C@H](CO)[C@@H](OC(=O)Nc2ccccc2-c2ccccc2)[C@H](OC(=O)Nc2ccc3c(c2)OCO3)[C@H]1OC(=O)Nc1ccc2c(c1)OCO2`: 1.12; for `COC(=O)[C@@]1(Cc2ccc(F)cc2)[C@H]2c3cc(C(=O)N4CCCC4)n(CCN4CNCC4=O)c3C[C@H]2CN1C(=O)c1ccccc1`: 0.842.
Same read-out and setting: the same measure for `CN(C)CCCNC(=O)[C@@H]1c2ccccc2C(=O)N(Cc2ccccc2Cl)[C@H]1c1ccc(CO)cc1`: -0.247.

Tested on in another assay: not listed separately
The experiment in a line: small-molecule microarray binders of probe aEGFR, primary screen, biochemical, biotinylated probe, 635/667 nm fluorescence (AID 1097).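 Also: probe is a biotinylated anti-EGFR antibody binding compounds printed on slides; score combines fluorescence near 667 nm and signal to noise of each spot.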 The conditions noted are these: higher = more signal.
`COc1cc2c(cc1O)C(C)N(Cc1ccc([N+](=O)[O-])o1)CC2` (centres undefined) had a composite z-score of 0.174.
The compound `COCCOC(=O)N1C(=O)[C@@]2(c3cc(C#Cc4ccc(OC)cc4)ccc31)[C@H](c1ccc(O)cc1)N1[C@H](c3ccccc3)[C@H](c3ccccc3)OC(=O)[C@H]1[C@@H]2C(=O)N1CCCCCCC1` showed a composite z-score of 0.642.
Still for that read-out and setting: in the case of `COc1ccc([Si](C)(C)[C@@H]2[C@@H](CC(=O)N(CCO)Cc3ccccc3)O[C@]3(C(=O)N(Cc4cccc(N5C(=O)c6cccc7cccc5c67)c4)c4ccccc43)[C@H]2C)cc1` it was -0.115; in that of `Cc1ccc(S[C@]2(C(=O)O)CC(=O)N(Cc3ccccc3Cl)[C@@H]2c2ccc(CO)cc2I)cc1`, 0.519.
With `COC(=O)C1=CC(CCCO)=CC(C2CC2)N(C)C=C1C(=O)OC` (centres undefined), the composite z-score is -0.43.
In turn, `COCCOC(=O)N1C(=O)[C@@]2(c3cc(C#CCC(C(=O)OC)C(=O)OC)ccc31)[C@H](C(=O)N1CCc3cc(OC)c(OC)cc3C1)[C@H]1C(=O)O[C@H](c3ccccc3)[C@H](c3ccccc3)N1[C@@H]2c1ccc(OCCO)cc1` gave a composite z-score of 0.0961.
As for `COc1ccc([Si](C)(C)[C@H]2[C@H](CCO)O[C@@]3(C(=O)N(Cc4cccc(N5C(=O)COc6ccccc65)c4)c4ccccc43)[C@@H]2C)cc1`, the composite z-score is -0.148.
Take `CN(C)CCCNC(=O)[C@@]1(C)c2ccccc2C(=O)N(Cc2ccccc2)[C@H]1c1ccc(CO)cc1`: the composite z-score was -0.0639.
Still for that read-out and setting: the same measure for `COC(=O)c1c2oc(c1C(=O)OC)C(=O)N(Cc1ccccc1)Cc1cn(nn1)C[C@H](Cc1ccccc1)NC(=O)N[C@H](CO)CC2`: -0.11; for `[N-]=[N+]=NCc1ccccc1[C@H]1OC(c2ccc(OCCCO)cc2)=N[C@@]1(CCS(=O)(=O)c1ccccc1)C(=O)N1CCCCC1`: 0.283; for `O=C(CS)NCCCCCNC(=O)[C@@H]1C[C@@H]2C(=O)N3CCC[C@H]3C(=O)N2[C@@H]1c1cccc(OCCO)c1`: -0.0828.
As to `COCCOC(=O)N1C(=O)[C@@]2(c3cc(C#CCCO)ccc31)[C@H](C(=O)Nc1nc3ccccc3s1)[C@H]1C(=O)O[C@H](c3ccccc3)[C@H](c3ccccc3)N1[C@@H]2c1ccccc1OCCO`, the composite z-score was -0.0828.
Take `C[C@@H]1NC(=O)[C@@]23C(=O)N[C@@H](Cc4ccccc4)C2[C@H](C)[C@@]2(C)O[C@H]2C3/C=C/C/C=C\CNC(=O)[C@@H]2CCCN2C1=O` (some centres undefined): the composite z-score was -0.266.
In the case of `CCC[C@@H]1C[C@@]1(CCC)[C@@H](NC(=O)OCc1ccccc1)c1ccc(-c2ccccc2)cc1`, the composite z-score was -0.186.
Same read-out and setting: in the case of `CC[C@H]1C2=C3C(CC[C@H]4C(OCc5ccc(F)cc5C(F)(F)F)OC[C@](C)([C@@H]34)N(C(=O)OC(C)(C)C)C2)C(COC)C1COC` (some centres undefined) it was -0.113; in that of `CC(C)(C)OC(=O)CC[C@@]1(C(=O)NCc2ccccc2)N=C(c2ccc(OCCCO)cc2)O[C@@H]1c1ccccc1N=[N+]=[N-]`, 0.224.
Still for that read-out and setting: the same measure for `CCC(CC)C(O)C1C=CC2C(=O)N(c3ccccc3)C(=O)C2N1Nc1ccc(C(C)C)cc1` (centres undefined): 0.118; for `C[C@H]1NC(=O)[C@@]23C(=O)N[C@@H](Cc4ccccc4)C2[C@H](C)[C@@]2(C)O[C@H]2C3/C=C/C/C=C\CNC(=O)[C@H](Cc2ccccc2)NC1=O` (some centres undefined): -0.096.
Same read-out and setting: in the case of `COCCOC(=O)N1C(=O)[C@@]2(c3cc(C#CC4=CCCCC4)ccc31)[C@H](C(N)=O)[C@H]1C(=O)O[C@H](c3ccccc3)[C@H](c3ccccc3)N1[C@@H]2c1ccccc1OCCO` it was -0.0056; in that of `CCOC(=O)C[C@H]1[C@H](OC(=O)c2cc3ccccc3oc2=O)[C@@H](NC(=O)c2ccc(-c3ccccc3)cc2)c2cc(OCCCO)ccc2N1C(=O)c1ccc2ccccc2n1`, -0.0531; in that of `COC(=O)[C@@]1(Cc2ccc(F)cc2)[C@H]2c3cc(C(=O)N(C)C)n(Cc4cc(F)cc5c4OCOC5)c3C[C@H]2CN1C(=O)c1ccccc1`, 0.118.
In turn, `COC(=O)[C@@]1(Cc2ccccc2)[C@@H]2C(=CC(=O)[C@H]2CC(=O)C(=O)N(C)C)CN1C(=O)c1ccccc1` returned a composite z-score of 0.156.
As to `CN1C(=O)C2C=CC(C(O)c3ccc(F)cc3)N(Nc3ccccc3)C2C1=O` (centres undefined), the composite z-score stood at 0.0034.
Still for that read-out and setting: in the case of `CCCC[C@@H]1C[C@H]1[C@@H](NC(=O)c1ccccc1)c1ccc(C(F)(F)F)cc1` it was -0.15.
For the compound `COc1ccc([Si](C)(C)[C@H]2[C@H](CCn3cc([C@H](O)c4ccccc4)nn3)O[C@@]3(C(=O)N(Cc4ccc(N5C(=O)c6cccc7cccc5c67)cc4)c4ccccc43)[C@@H]2C)cc1`, the composite z-score was -0.285.
With `C[N+](C)(C)CCCC[C@@H]1NC(=O)[C@H]2C[C@@H](C(=O)NCCCCCCN)[C@@H](c3ccc(O)cc3)N2C1=O`, the composite z-score was 0.155.
Still for that read-out and setting: the same measure for `O[C@@H](Cc1ccccc1)[C@@H](/C=C/C1CC1)N(CC#Cc1ccccc1)Cc1cccc(Cl)c1`: -0.398; for `CCOC(=O)C[C@H]1[C@H](OC(=O)c2ccccc2-c2ccccc2)[C@@H](NC(=O)c2ccc(-c3ccccc3)cc2)c2cc(OCCCO)ccc2N1C(=O)c1ccc2ccccc2n1`: 0.2.
For the compound `CN(C)c1ccc(C(O)C2C=CC3C(=O)N(c4ccccc4)C(=O)C3N2Nc2ccc([N+](=O)[O-])cc2)cc1` (centres undefined), the composite z-score is -0.0234.
Same read-out and setting: the same measure for `COC(=O)[C@@]1(Cc2ccc(OC)cc2)[C@H]2c3cc(C(=O)N4CCCC4)n(Cc4c(-c5ccccc5)noc4C)c3C[C@H]2CN1C(=O)c1ccccc1`: 0.374; for `COc1ccc(-c2nc(-c3ccccc3)c3c(c2C)CO[Si]3(C(C)C)C(C)C)cn1`: 0.0361.
The same measure, in the same setting: the same measure for `O=C1O[C@@H](c2ccccc2)[C@@H](c2ccccc2)N2[C@@H](c3ccc(O)cc3)[C@]3(C(=O)Nc4ccc(C#CC5=CCCCC5)cc43)[C@@H](C(=O)NC[C@H](O)c3ccccc3)[C@H]12`: 0.12; for `CO[C@H]1O[C@H](CO)[C@@H](OC(=O)Nc2ccccc2-c2ccccc2)[C@H](OC(=O)Nc2ccc3c(c2)OCO3)[C@H]1OC(=O)Nc1ccc2c(c1)OCO2`: 0.0115.
Still for that read-out and setting: in the case of `COC(=O)[C@@]1(Cc2ccc(F)cc2)[C@H]2c3cc(C(=O)N4CCCC4)n(CCN4CNCC4=O)c3C[C@H]2CN1C(=O)c1ccccc1` it was 0.118; in that of `CN(C)CCCNC(=O)[C@@H]1c2ccccc2C(=O)N(Cc2ccccc2Cl)[C@H]1c1ccc(CO)cc1`, 0.0733.
